Hit rate of the full screen: of about 5,500 compounds, about 2,000 (36%) were called active. Not shown: some 18% with an inconclusive outcome. Cut-off read from the data, not from the text of the source: active = normalized growth mostly below about 0.91 (no sharp cut-off); inconclusive = no clear call, values can overlap the other calls; inactive = mostly above about 0.92. The list shows a part of the results.
Assay: chemical genetic growth profiling, strain panel (AID 1159580);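 note: tested at 20 µM; growth read once vehicle control cultures reached saturation at 30 °C; 1 = growth at the plate median or of vehicle wells; lower values mean less growth of the strain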
Details: S. cerevisiae deletion strains, growth OD

Measured: normalized growth

O=[N+]([O-])/C=C/c1ccc(F)cc1
active: locus YAR019C, strain CDC15, active compounds read low 0.0937 | locus YBL105C, strain PKC1, active compounds read low 0.0926 | locus YBR135W, strain CKS1, active compounds read low 0.0816 | locus YBR136W, strain MEC1, active compounds read low 0.0978 | locus YBR160W, strain CDC28, active compounds read low 0.091 | locus YDL017W, strain CDC7, active compounds read low 0.0902 | locus YDL028C, strain MPS1, active compounds read low 0.0982 | locus YDL101C, strain DUN1, active compounds read low 0.107 | locus YDL108W, strain KIN28, active compounds read low 0.102 | locus YDL132W, strain cdc53, active compounds read low 0.0889 | locus YDL214C, strain PRR2, active compounds read low 0.091 | locus YDR052C, strain DBF4, active compounds read low 0.0848 | locus YDR054C, strain cdc34, active compounds read low 0.0951 | locus YDR226W, strain ADK1, active compounds read low 0.0885 | locus YDR477W, strain SNF1, active compounds read low 0.1 | locus YER123W, strain YCK3, active compounds read low 0.102 | locus YER133W, strain GLC7, active compounds read low 0.0933 | locus YFL009W, strain cdc4, active compounds read low 0.0899 | locus YFL029C, strain CAK1, active compounds read low 0.0948 | locus YFR003C, strain YPI1, active compounds read low 0.0906 | locus YFR019W, strain FAB1, active compounds read low 0.0982 | locus YFR028C, strain CDC14, active compounds read low 0.0877 | locus YGR040W, strain KSS1, active compounds read low 0.104 | locus YGR052W, strain FMP48, active compounds read low 0.113 | locus YGR092W, strain DBF2, active compounds read low 0.0999 | locus YHR030C, strain SLT2, active compounds read low 0.111 | locus YHR079C, strain IRE1, active compounds read low 0.117 | locus YHR082C, strain KSP1, active compounds read low 0.121 | locus YHR205W, strain SCH9, active compounds read low 0.00904 | locus YIL147C, strain SLN1, active compounds read low 0.0998 | locus YJL095W, strain BCK1, active compounds read low 0.109 | locus YJL128C, strain PBS2, active compounds read low 0.0952 | locus YJL157C, strain FAR1, active compounds read low 0.0885 | locus YJR016C, strain ILV3, active compounds read low 0.0868 | locus YJR066W, strain TOR1 (second series), active compounds read low 0.0953 | locus YJR066W, strain TOR1, active compounds read low 0.114 | locus YKL048C, strain ELM1, active compounds read low 0.113 | locus YKL067W, strain YNK1, active compounds read low 0.087 | locus YKL101W, strain HSL1, active compounds read low 0.0964 | locus YKL193C, strain SDS22, active compounds read low 0.0853 | locus YKL203C, strain TOR2, active compounds read low 0.107 | locus YLR113W, strain HOG1, active compounds read low 0.129 | locus YLR133W, strain CKI1, active compounds read low 0.099 | locus YLR403W, strain SFP1, active compounds read low -0.000358 | locus YML070W, strain DAK1, active compounds read low 0.0913 | locus YMR001C, strain CDC5, active compounds read low 0.0877 | locus YMR205C, strain PFK2 (second series), active compounds read low 0.0893 | locus YMR277W, strain FCP1, active compounds read low 0.0903 | locus YNL006W, strain LST8, active compounds read low 0.0904 | locus YNL020C, strain ARK1, active compounds read low 0.102 | locus YNL161W, strain CBK1, active compounds read low 0.0853 | locus YNL183C, strain NPR1, active compounds read low 0.124 | locus YNL207W, strain RIO2, active compounds read low 0.091 | locus YNL222W, strain SSU72, active compounds read low 0.0861 | locus YNL307C, strain MCK1 (second series), active compounds read low 0.11 | locus YOL078W, strain AVO1, active compounds read low 0.0833 | locus YOL136C, strain PFK27, active compounds read low 0.0966 | locus YOR061W, strain CKA2, active compounds read low 0.0873 | locus YOR119C, strain RIO1, active compounds read low 0.112 | locus YOR231W, strain MKK1, active compounds read low 0.106 | locus YOR329C, strain SCD5, active compounds read low 0.0906 | locus YPL031C, strain PHO85, active compounds read low 0.0996 | locus YPL153C, strain RAD53, active compounds read low 0.101 | locus YPL204W, strain HRR25, active compounds read low 0.102 | locus YPL209C, strain IPL1, active compounds read low 0.0882 | locus YPL256C, strain CLN2, active compounds read low 0.135 | locus YPR025C, strain CCL1, active compounds read low 0.0876 | locus YPR106W, strain ISR1, active compounds read low 0.0871 | locus YPR111W, strain DBF20, active compounds read low 0.0892 | strain NNK1, active compounds read low 0.096 | strain TSCII, active compounds read low 0.0924
